# Test results taken from PubChem BioAssay AID1159580 (chemical genetic matrix, 2015).
# Where “and” joins values, the source holds several entries; their conditions need not be identical. Identical values can stand only once. About 2,000 (36%) of roughly 5,500 compounds were called active. Another 18% or so got no clear call; they are omitted. Some of the results follow. A number with no mark means an inactive call. No stated cut-off is given here; in the data, active means normalized growth mostly below about 0.91 (no sharp cut-off); inconclusive means no clear call, values can overlap the other calls; inactive means mostly above about 0.92.
# Test: chemical genetic growth profiling, strain panel (AID 1159580);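 further: tested at 20 µM; growth read once vehicle control cultures reached saturation at 30 °C; 1 = growth at the plate median or of vehicle wells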
# Conditions: S. cerevisiae deletion strains, growth OD
# [1] = locus YDL101C, strain DUN1, stronger effect = lower value
# [2] = locus YHR030C, strain SLT2, stronger effect = lower value
# [3] = locus YHR079C, strain IRE1, stronger effect = lower value
# [4] = locus YJL095W, strain BCK1, stronger effect = lower value
# [5] = locus YJR066W, strain TOR1, stronger effect = lower value
# [6] = locus YLR113W, strain HOG1, stronger effect = lower value
# [7] = locus YNL183C, strain NPR1, stronger effect = lower value
# [8] = locus YOR061W, strain CKA2, stronger effect = lower value
# [9] = locus YOR231W, strain MKK1, stronger effect = lower value
# [10] = locus YPL256C, strain CLN2, stronger effect = lower value
smiles,measurement,setting,value
CN1C(=O)CC[C@H]1c1cccnc1,normalized growth,"locus YBR021W, strain FUR4, stronger effect = lower value",1
same,normalized growth,"locus YBR229C, strain ROT2, stronger effect = lower value",1
same,normalized growth,"locus YCL029C, strain bik1, stronger effect = lower value",1.02
same,normalized growth,"locus YDL035C, strain GPR1, stronger effect = lower value",1.02
same,normalized growth,"locus YDL074C, strain BRE1, stronger effect = lower value",1.04
same,normalized growth,[1],1.01
same,normalized growth,"locus YDL134C, strain PPH21, stronger effect = lower value",1
same,normalized growth,"locus YDL185W, strain tfp1, stronger effect = lower value",1.03
same,normalized growth,"locus YDL192W, strain arf1, stronger effect = lower value",1.01
same,normalized growth,"locus YDR101C, strain arx1, stronger effect = lower value",1.05
same,normalized growth,"locus YDR150W, strain NUM1, stronger effect = lower value",0.992
same,normalized growth,"locus YDR162C, strain NBP2, stronger effect = lower value",1.01
same,normalized growth,"locus YDR318W, strain mcm21, stronger effect = lower value",1.02
same,normalized growth,"locus YDR388W, stronger effect = lower value",1.02
same,normalized growth,"locus YDR502C, strain sam2, stronger effect = lower value",1.04
same,normalized growth,"locus YEL061C, strain CIN8, stronger effect = lower value",0.993
same,normalized growth,"locus YER110C, stronger effect = lower value",1.03
same,normalized growth,"locus YER155C, strain BEM2, stronger effect = lower value",0.992
same,normalized growth,"locus YER167W, strain BCK2, stronger effect = lower value",0.997
same,normalized growth,"locus YGL078C, strain dbp3, stronger effect = lower value",1.03
same,normalized growth,"locus YGL086W, strain mad1, stronger effect = lower value",1.03
same,normalized growth,"locus YGL248W, strain PDE1, stronger effect = lower value",1.02
same,normalized growth,"locus YGR135W, strain pre9, stronger effect = lower value",1.01
same,normalized growth,"locus YGR229C, strain SMI1, stronger effect = lower value",1.01
same,normalized growth,"locus YGR252W, strain gcn5, stronger effect = lower value",1.11
same,normalized growth,[2],0.997 and 1.05
same,normalized growth,"locus YHR079C, strain IRE1 (second series), stronger effect = lower value",1.03
same,normalized growth,[3],1.04
same,normalized growth,"locus YHR094C, strain hxt1, stronger effect = lower value",1.01
same,normalized growth,"locus YHR129C, strain ARP1, stronger effect = lower value",0.993
same,normalized growth,"locus YHR200W, strain rpn10, stronger effect = lower value",1.01
same,normalized growth,"locus YIL066C, strain RNR3, stronger effect = lower value",1.01
same,normalized growth,"locus YIL073C, strain SPO22, stronger effect = lower value",1.07
same,normalized growth,"locus YIL125W, strain kgd1, stronger effect = lower value",1.02
same,normalized growth,"locus YIR030C, strain dcg1, stronger effect = lower value",1.02
same,normalized growth,[4],1.01 and 1.02
same,normalized growth,"locus YJL134W, strain LCB3, stronger effect = lower value",0.996
same,normalized growth,"locus YJL168C, strain set2, stronger effect = lower value",1
same,normalized growth,"locus YJL187C, strain SWE1 (second series), stronger effect = lower value",1.01
same,normalized growth,"locus YJR043C, strain POL32, stronger effect = lower value",1.02
same,normalized growth,[5],0.992
same,normalized growth,"locus YKL009W, strain mrt4, stronger effect = lower value",1.03
same,normalized growth,"locus YKL068W, stronger effect = lower value",1.01
same,normalized growth,"locus YKL085W, strain MDH1 (second series), stronger effect = lower value",1.01
same,normalized growth,"locus YKL085W, strain MDH1, stronger effect = lower value",1.01
same,normalized growth,"locus YKL190W, strain CNB1, stronger effect = lower value",1
same,normalized growth,"locus YKR001C, strain vps1, stronger effect = lower value",1.03
same,normalized growth,"locus YLR039C, strain RIC1, stronger effect = lower value",1.02
same,normalized growth,"locus YLR058C, strain SHM2, stronger effect = lower value",1
same,normalized growth,"locus YLR102C, strain apc9, stronger effect = lower value",1.02
same,normalized growth,[6],1.06
same,normalized growth,"locus YLR262C, strain YPT6, stronger effect = lower value",1.04
same,normalized growth,"locus YLR268W, strain sec22, stronger effect = lower value",1.03
same,normalized growth,"locus YLR330W, strain CHS5, stronger effect = lower value",0.999
same,normalized growth,"locus YLR342W, strain FKS1 (second series), stronger effect = lower value",1.01
same,normalized growth,"locus YLR371W, strain rom2, stronger effect = lower value",0.983
same,normalized growth,"locus YLR418C, strain cdc73, stronger effect = lower value",1.03
same,normalized growth,"locus YML016C, strain PPZ1, stronger effect = lower value",0.993
same,normalized growth,"locus YML032C, strain rad52, stronger effect = lower value",1.02
same,normalized growth,"locus YML124C, strain tub3, stronger effect = lower value",1.01
same,normalized growth,"locus YMR078C, strain ctf18, stronger effect = lower value",1.02
same,normalized growth,"locus YMR223W, strain ubp8, stronger effect = lower value",1.01
same,normalized growth,"locus YMR263W, strain SAP30, stronger effect = lower value",1
same,normalized growth,"locus YMR307W, strain GAS1, stronger effect = lower value",0.998
same,normalized growth,"locus YNL067W, strain RPL9B, stronger effect = lower value",1.01
same,normalized growth,[7],0.992
same,normalized growth,"locus YNL233W, strain BNI4, stronger effect = lower value",1.01
same,normalized growth,"locus YNL250W, strain rad50, stronger effect = lower value",1.02
same,normalized growth,"locus YNL271C, strain bni1, stronger effect = lower value",1.02
same,normalized growth,"locus YNL298W, strain CLA4, stronger effect = lower value",1.04
same,normalized growth,"locus YNL307C, strain MCK1, stronger effect = lower value",1.03
same,normalized growth,"locus YNL322C, strain KRE1, stronger effect = lower value",0.993
same,normalized growth,"locus YNR052C, strain pop2, stronger effect = lower value",1.02
same,normalized growth,"locus YOL006C, strain TOP1, stronger effect = lower value",1.04
same,normalized growth,"locus YOL012C, strain htz1",0.58
same,normalized growth,"locus YOL147C, strain pex11, stronger effect = lower value",1.04
same,normalized growth,[8],1.01
same,normalized growth,"locus YOR069W, strain VPS5, stronger effect = lower value",0.997
same,normalized growth,"locus YOR136W, strain idh2, stronger effect = lower value",1.02
same,normalized growth,"locus YOR144C, strain elg1, stronger effect = lower value",1.01
same,normalized growth,"locus YOR184W, strain ser1, stronger effect = lower value",1.03
same,normalized growth,[9],1.04
same,normalized growth,"locus YOR316C, strain cot1, stronger effect = lower value",1.04
same,normalized growth,"locus YPL241C, strain CIN2, stronger effect = lower value",0.995
same,normalized growth,[10],1.16
same,normalized growth,"locus YPR119W, strain clb2, stronger effect = lower value",1
same,normalized growth,"locus YPR141C, strain kar3, stronger effect = lower value",1
same,normalized growth,"locus YPR163C, strain tif3, stronger effect = lower value",1.06
same,normalized growth,"locus YPR167C, strain met16, stronger effect = lower value",1.01
same,normalized growth,"strain wtn01, stronger effect = lower value",1.04
CC1SC(c2cccnc2)N(c2ccc(Cl)cc2)C1=O (stereo not given),normalized growth,"locus YAR019C, strain CDC15, stronger effect = lower value",0.948
same,normalized growth,"locus YBL105C, strain PKC1, stronger effect = lower value",0.971
same,normalized growth,"locus YBR135W, strain CKS1, stronger effect = lower value",0.964
same,normalized growth,"locus YBR136W, strain MEC1, stronger effect = lower value",0.959
same,normalized growth,"locus YBR160W, strain CDC28, stronger effect = lower value",0.967
same,normalized growth,"locus YDL017W, strain CDC7, stronger effect = lower value",0.972
same,normalized growth,"locus YDL028C, strain MPS1, stronger effect = lower value",0.955
same,normalized growth,[1],0.928
same,normalized growth,"locus YDL108W, strain KIN28, stronger effect = lower value",0.951
same,normalized growth,"locus YDL132W, strain cdc53, stronger effect = lower value",0.894 (active)
same,normalized growth,"locus YDL214C, strain PRR2, stronger effect = lower value",0.6 (active)
same,normalized growth,"locus YDR052C, strain DBF4, stronger effect = lower value",0.906 (active)
same,normalized growth,"locus YDR054C, strain cdc34, stronger effect = lower value",0.828 (active)
same,normalized growth,"locus YDR226W, strain ADK1, stronger effect = lower value",0.932
same,normalized growth,"locus YDR477W, strain SNF1, stronger effect = lower value",0.411 (active)
same,normalized growth,"locus YER123W, strain YCK3, stronger effect = lower value",0.466 (active)
same,normalized growth,"locus YER133W, strain GLC7, stronger effect = lower value",0.421 (active)
same,normalized growth,"locus YFL009W, strain cdc4, stronger effect = lower value",0.931
same,normalized growth,"locus YFL029C, strain CAK1, stronger effect = lower value",0.926
same,normalized growth,"locus YFR003C, strain YPI1, stronger effect = lower value",0.972
same,normalized growth,"locus YFR019W, strain FAB1, stronger effect = lower value",0.43 (active)
same,normalized growth,"locus YFR028C, strain CDC14, stronger effect = lower value",0.945
same,normalized growth,"locus YGR040W, strain KSS1, stronger effect = lower value",0.397 (active)
same,normalized growth,"locus YGR052W, strain FMP48, stronger effect = lower value",0.374 (active)
same,normalized growth,"locus YGR092W, strain DBF2, stronger effect = lower value",0.904
same,normalized growth,[2],0.871
same,normalized growth,[3],0.441 (active)
same,normalized growth,"locus YHR082C, strain KSP1, stronger effect = lower value",0.4 (active)
same,normalized growth,"locus YHR205W, strain SCH9, stronger effect = lower value",0.725
same,normalized growth,"locus YIL147C, strain SLN1, stronger effect = lower value",0.952
same,normalized growth,[4],0.215 (active)
same,normalized growth,"locus YJL128C, strain PBS2, stronger effect = lower value",0.987
same,normalized growth,"locus YJL157C, strain FAR1, stronger effect = lower value",0.635 (active)
same,normalized growth,"locus YJR016C, strain ILV3, stronger effect = lower value",0.926
same,normalized growth,"locus YJR066W, strain TOR1 (second series), stronger effect = lower value",0.704
same,normalized growth,[5],0.284 (active)
same,normalized growth,"locus YKL048C, strain ELM1, stronger effect = lower value",0.922
same,normalized growth,"locus YKL067W, strain YNK1, stronger effect = lower value",0.673 (active)
same,normalized growth,"locus YKL101W, strain HSL1, stronger effect = lower value",0.779
same,normalized growth,"locus YKL193C, strain SDS22, stronger effect = lower value",0.947
same,normalized growth,"locus YKL203C, strain TOR2, stronger effect = lower value",0.331 (active)
same,normalized growth,[6],0.455 (active)
same,normalized growth,"locus YLR133W, strain CKI1, stronger effect = lower value",0.478 (active)
same,normalized growth,"locus YLR403W, strain SFP1, stronger effect = lower value",0.346 (active)
same,normalized growth,"locus YML070W, strain DAK1, stronger effect = lower value",0.694
same,normalized growth,"locus YMR001C, strain CDC5, stronger effect = lower value",0.936
same,normalized growth,"locus YMR205C, strain PFK2 (second series), stronger effect = lower value",0.64 (active)
same,normalized growth,"locus YMR277W, strain FCP1, stronger effect = lower value",0.969
same,normalized growth,"locus YNL006W, strain LST8, stronger effect = lower value",0.967
same,normalized growth,"locus YNL020C, strain ARK1, stronger effect = lower value",0.599 (active)
same,normalized growth,"locus YNL161W, strain CBK1, stronger effect = lower value",0.953
same,normalized growth,[7],0.393 (active)
same,normalized growth,"locus YNL207W, strain RIO2, stronger effect = lower value",0.91
same,normalized growth,"locus YNL222W, strain SSU72, stronger effect = lower value",0.96
same,normalized growth,"locus YNL307C, strain MCK1 (second series), stronger effect = lower value",0.462 (active)
same,normalized growth,"locus YOL078W, strain AVO1, stronger effect = lower value",0.937
same,normalized growth,[8],0.919
same,normalized growth,"locus YOR119C, strain RIO1, stronger effect = lower value",0.295 (active)
same,normalized growth,[9],0.47 (active)
same,normalized growth,"locus YOR329C, strain SCD5, stronger effect = lower value",0.953
same,normalized growth,"locus YPL031C, strain PHO85, stronger effect = lower value",0.434 (active)
same,normalized growth,"locus YPL153C, strain RAD53, stronger effect = lower value",0.47 (active)
same,normalized growth,"locus YPL204W, strain HRR25, stronger effect = lower value",0.46 (active)
same,normalized growth,"locus YPL209C, strain IPL1, stronger effect = lower value",0.969
same,normalized growth,[10],0.435 (active)
same,normalized growth,"locus YPR025C, strain CCL1, stronger effect = lower value",0.961
same,normalized growth,"locus YPR106W, strain ISR1, stronger effect = lower value",0.957
same,normalized growth,"locus YPR111W, strain DBF20, stronger effect = lower value",0.965
same,normalized growth,"strain NNK1, stronger effect = lower value",0.944
same,normalized growth,"strain TSCII, stronger effect = lower value",0.946
